Reference: PubChem BioAssay (NCATS)
Where “and” joins values, the source holds several entries; their conditions need not be identical. Equal entries are not always repeated. Inconclusive results are not listed. Unmarked numbers belong to inactive results. Calls follow the shape of the dose curve; as a rule, active = well fitted activation curve with a large enough effect; inconclusive = small, poorly fitted or top-dose-only effect; inactive = no such curve, though single readings can be large or run the other way.

target: Cellular tumor antigen p53 (Homo sapiens) (UniProt P04637); assay: Primary qHTS for small molecule compounds that upregulate eGFP-tagged delta133p53alpha (in N-terminal) cells. (AID 2060322); conditions: NCI-H358 eGFP-delta133p53alpha fluorescence, 24 h; activation: active compounds read high;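 also: series mostly up to about 56 µM; 0% = DMSO vehicle and 100% = reference activator; nearly all actives have a fitted effect of over 75% in size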
Sequence (P04637 whole entry, looked up): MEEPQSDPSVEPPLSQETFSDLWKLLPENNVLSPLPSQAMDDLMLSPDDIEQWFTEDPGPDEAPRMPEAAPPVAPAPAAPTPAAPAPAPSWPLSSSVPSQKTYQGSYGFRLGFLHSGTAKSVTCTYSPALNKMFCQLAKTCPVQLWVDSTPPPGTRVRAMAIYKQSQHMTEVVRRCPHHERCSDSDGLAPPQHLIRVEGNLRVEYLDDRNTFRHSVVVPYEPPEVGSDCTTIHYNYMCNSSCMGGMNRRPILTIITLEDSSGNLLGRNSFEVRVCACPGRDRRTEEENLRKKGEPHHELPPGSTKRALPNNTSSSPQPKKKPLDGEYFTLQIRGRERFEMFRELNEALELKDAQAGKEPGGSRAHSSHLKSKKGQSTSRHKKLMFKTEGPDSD
In short: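 NCI-H358 cells pre-induced 24 h with 10 ng/ml doxycycline to express N-terminal eGFP-delta133p53alpha, then dosed 24 h at 37C without doxycycline; fixed, Hoechst-stained, GFP intensity by laser scanning cytometry, normalized to DMSO (0%) and 57.5 uM 5-azacytidine (100%).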

Row | SMILES | activation
1 | CC1Sc2c(C(=O)O)c(=O)c3cc(F)c(N4CCNCC4)cc3n21 (centres undefined) | -8.47%
2 | C#C[C@]1(O)C=C[C@@H]2[C@@H]3CCC4=CC(=O)CC[C@@H]4[C@H]3CC[C@@]21CC | -3.53%
3 | O=[N+]([O-])O[C@H]1CO[C@H]2[C@@H]1OC[C@H]2O[N+](=O)[O-] | 34.5%
4 | CC(Cc1ccccc1)NCCn1cnc2c1c(=O)n(C)c(=O)n2C (centres undefined) | 9.6%
5 | CO/C=C(/C(=O)OC)c1ccccc1Oc1cc(Oc2ccccc2C#N)ncn1 | -36.8%
6 | C=CCC1([C@H](C)CCC)C(=O)NC(=O)NC1=O | 7.34%
7 | CCOCCOC(C)=O | -27.7%
8 | C=C1CC[C@@]2(O)[C@H]3Cc4ccc(O)c5c4[C@@]2(CCN3CC2CC2)[C@H]1O5 | 6.21%
9 | CC(CC(C#N)(c1ccccc1)c1ccccc1)N(C)C (centres undefined) | 24.3%
10 | CCOC(C(=O)OCCN(C)C)(c1ccccc1)c1ccccc1 | -3.95%
11 | CCCC(C)(COC(N)=O)COC(=O)NC(C)C (centres undefined) | -6.69% and 15.9%
12 | CCOP(=S)(OCC)Oc1cc(C)nc(C(C)C)n1 | -8.37%
13 | CC1=C(C(=O)O)N2C(=O)[C@@H](N)[C@H]2SC1 | -3.35%
14 | Cc1ccc(Cl)c(O)c1 | 5.08%
15 | COCC(=O)N(c1c(C)cccc1C)C(C)C(=O)OC (centres undefined) | 18.6%
16 | Clc1ccccc1N1CCNCC1 | 28.8%
17 | C[C@]12Cc3cn[nH]c3C[C@@H]1CC[C@@H]1[C@H]2CC[C@@]2(C)[C@H]1CC[C@]2(C)O | -11.9%
18 | CCN(C(C)=O)c1cccc(-c2ccnc3c(C#N)cnn23)c1 | -16.4%
19 | CC1(C)CC/C(=C/c2ccc(Cl)cc2)C1(O)Cn1cncn1 (centres undefined) | 2.51%
20 | CC(C)c1c(CN(C)C(C)Cc2ccccc2)n(C)n(-c2ccccc2)c1=O (centres undefined) | -14.2%

Row | SMILES | activation
21 | OC(O)C(Cl)(Cl)Cl | -29.9%
22 | Cc1c(C(=O)c2cccc3ccccc23)c2cccc3c2n1[C@H](CN1CCOCC1)CO3 | 12.1%
23 | C[C@]12CC[C@H]3[C@@H](CC=C4C[C@@H](O)CC[C@@]43C)[C@@H]1CC[C@@H]2O | -16.7%
24 | CO[C@H]1CCC(O[C@H]2C[C@H]([C@]3(C)CC[C@]4(C[C@H](O)[C@@H](C)[C@@H]([C@@H](C)C=C(C)C(=O)[C@H](C)C[C@H](C)C(=O)O)O4)O3)O[C@]3(O[C@@H]([C@H]4O[C@@](O)(CO)[C@H](C)C[C@H]4C)C[C@H]3C)[C@H]2C)O[C@H]1C (some centres undefined) | 20.4%
25 | c1ccc(CN2CCNCC2)cc1 | 15.3%
26 | CNCC(=O)c1ccc(O)c(O)c1 | 8.47%
27 | COc1ccc(Cc2nccc3cc(OC)c(OC)cc23)cc1OC | -17.6% and 20.4% and -35.4%
28 | COc1cccc2c1[C@]13CCN(CC4CC4)[C@H](C2)[C@]1(OC)CCC(=O)C3 | -12%
29 | O=C1OC(CCN2CCCCC2)OC1(c1ccccc1)c1ccccc1 (centres undefined) | -20.9%
30 | C1CCC(NC2CCCCC2)CC1 | 7.53%
31 | CC=C(C)C(=O)O[C@H]1C(C)=C2[C@@H]3OC(=O)[C@@](C)(O)[C@@]3(O)[C@@H](OC(=O)CCC)C[C@](C)(OC(C)=O)[C@@H]2[C@@H]1OC(=O)CCCCCCC | -0.0676%
32 | O=C(CCCN1CCC(n2c(=O)[nH]c3ccccc32)CC1)c1ccc(F)cc1 | -4.18%
33 | C[C@@H]1O[C@@H](O[C@@H]2C=C3CC[C@@H]4[C@@H](CC[C@]5(C)[C@H](c6ccc(=O)oc6)CC[C@@]45O)[C@@]3(C)CC2)[C@H](O)[C@H](O)[C@H]1O | -11.3%
34 | COc1cc(CCN)cc(OC)c1OC | -6.21%
35 | CCN(CCO)CCn1c(Cc2ccccc2)nc2c1c(=O)n(C)c(=O)n2C | 16.7%
36 | C[C@@H]1CC2=CC(=O)CC[C@@H]2[C@H]2CC[C@@]3(C)[C@@H](CC[C@]3(C)O)[C@@H]21 | -3.35%
37 | C[C@]12Cc3nonc3C[C@@H]1CC[C@@H]1[C@@H]2CC[C@@]2(C)[C@H]1CC[C@]2(C)O | 7.34%
38 | COc1cc2cc(c1Cl)N(C)C(=O)C[C@H](OC(=O)C(C)C)[C@]1(C)O[C@H]1[C@H](C)[C@@H]1C[C@@](O)(NC(=O)O1)[C@H](OC)C=CC=C(C)C2 | 0.447%
39 | CCC(CC)(CNC(=O)CCCO)c1cccc(OC)c1 | 16.7%
